Assay in all cases: DAPPL (digital affinity profiling via proximity ligation, sequencing); 10 mM Tris-HCl pH 7.5, 50 mM NaCl, 1 mM DTT, 4% glycerol, room temperature, 30 min; GST-TFs on glutathione beads, 16-mer random dsDNA library, 0.1% formaldehyde crosslink after washing; high values mean tight binding
What all share (conditions): protein: recombinant; tags: N-terminal GST; dsDNA, one strand shown

One assay concerns the target T1, FLI1 (Homo sapiens, UniProt Q01543 1-452).
T1 sequence: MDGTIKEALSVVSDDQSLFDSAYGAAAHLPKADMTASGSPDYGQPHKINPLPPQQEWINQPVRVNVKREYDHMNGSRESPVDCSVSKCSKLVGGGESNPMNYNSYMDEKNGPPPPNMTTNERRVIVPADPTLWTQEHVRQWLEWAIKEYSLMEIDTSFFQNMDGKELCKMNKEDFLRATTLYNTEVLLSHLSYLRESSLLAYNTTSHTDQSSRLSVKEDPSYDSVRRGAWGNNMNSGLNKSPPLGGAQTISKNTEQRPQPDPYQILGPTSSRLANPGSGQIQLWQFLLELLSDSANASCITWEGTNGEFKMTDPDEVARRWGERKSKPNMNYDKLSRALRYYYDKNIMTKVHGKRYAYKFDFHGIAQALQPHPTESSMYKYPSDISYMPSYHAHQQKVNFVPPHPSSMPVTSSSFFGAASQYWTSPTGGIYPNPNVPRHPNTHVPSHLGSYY
The procedure, abridged:
(§1)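 Pools were built from human transcription factors expressed in yeast as GST fusions, captured on glutathione beads and DNA-barcoded, along with a tag-only sample. Incubation with 200 nmole of a 16-mer random double-stranded DNA library lasted 30 min at room temperature in Tris/NaCl/DTT/glycerol buffer, and was followed by washing, 0.1% formaldehyde crosslinking, proximity ligation, PCR amplification and Illumina NextSeq500 sequencing. Binding signal is the quotient of each hexamer's read frequency for a factor and its frequency for the tag-only sample.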

Another assay deals with T2, ELK1 (Homo sapiens, UniProt P19419 1-428).
T2 sequence: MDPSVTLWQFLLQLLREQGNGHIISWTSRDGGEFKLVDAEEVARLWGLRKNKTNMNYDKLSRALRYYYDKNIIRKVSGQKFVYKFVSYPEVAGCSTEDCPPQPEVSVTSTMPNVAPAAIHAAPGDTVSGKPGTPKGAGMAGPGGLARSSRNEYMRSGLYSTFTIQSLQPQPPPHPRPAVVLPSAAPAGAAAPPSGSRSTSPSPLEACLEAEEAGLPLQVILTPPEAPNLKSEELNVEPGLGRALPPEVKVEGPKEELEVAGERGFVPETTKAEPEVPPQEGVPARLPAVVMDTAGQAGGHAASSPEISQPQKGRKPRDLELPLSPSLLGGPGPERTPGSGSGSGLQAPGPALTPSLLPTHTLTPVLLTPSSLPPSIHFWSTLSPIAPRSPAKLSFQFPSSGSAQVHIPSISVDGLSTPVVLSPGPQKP
The procedure, abridged: as §1

Another assay addresses T3, GABPA (Homo sapiens, UniProt Q06546 1-454).
T3 sequence: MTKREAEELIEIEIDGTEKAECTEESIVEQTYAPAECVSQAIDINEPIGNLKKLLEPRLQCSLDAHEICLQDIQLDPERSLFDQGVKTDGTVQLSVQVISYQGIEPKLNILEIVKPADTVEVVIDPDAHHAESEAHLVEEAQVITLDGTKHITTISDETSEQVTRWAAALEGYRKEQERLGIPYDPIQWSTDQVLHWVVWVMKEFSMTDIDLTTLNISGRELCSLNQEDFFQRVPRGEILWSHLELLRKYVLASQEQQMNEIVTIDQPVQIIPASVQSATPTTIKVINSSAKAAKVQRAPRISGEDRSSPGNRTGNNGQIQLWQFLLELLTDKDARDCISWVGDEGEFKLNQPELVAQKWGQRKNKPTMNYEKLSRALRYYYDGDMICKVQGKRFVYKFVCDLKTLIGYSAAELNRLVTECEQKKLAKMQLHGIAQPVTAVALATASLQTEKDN
Summed up: as §1

Another assay addresses T4, ERG (Homo sapiens, UniProt P11308 1-479).
T4 sequence: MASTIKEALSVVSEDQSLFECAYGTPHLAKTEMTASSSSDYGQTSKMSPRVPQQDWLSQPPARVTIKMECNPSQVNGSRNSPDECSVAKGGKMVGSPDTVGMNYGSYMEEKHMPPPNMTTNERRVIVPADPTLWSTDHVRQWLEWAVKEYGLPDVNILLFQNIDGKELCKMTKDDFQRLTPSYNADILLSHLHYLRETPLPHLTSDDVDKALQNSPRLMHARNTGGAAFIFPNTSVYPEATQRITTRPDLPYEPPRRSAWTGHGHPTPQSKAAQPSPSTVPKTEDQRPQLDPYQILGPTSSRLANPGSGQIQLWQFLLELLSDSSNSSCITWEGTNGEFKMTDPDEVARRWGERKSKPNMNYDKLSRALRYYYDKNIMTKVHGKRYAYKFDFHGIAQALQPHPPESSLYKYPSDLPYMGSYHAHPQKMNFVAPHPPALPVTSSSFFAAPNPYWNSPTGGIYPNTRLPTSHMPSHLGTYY
The procedure, abridged: as §1

The target of another assay is ELF1 (Homo sapiens, UniProt P32519 1-619). Summed up: as §1
In the next assay the target is T5, EHF (Homo sapiens, UniProt Q9NZC4 1-300).
T5 sequence: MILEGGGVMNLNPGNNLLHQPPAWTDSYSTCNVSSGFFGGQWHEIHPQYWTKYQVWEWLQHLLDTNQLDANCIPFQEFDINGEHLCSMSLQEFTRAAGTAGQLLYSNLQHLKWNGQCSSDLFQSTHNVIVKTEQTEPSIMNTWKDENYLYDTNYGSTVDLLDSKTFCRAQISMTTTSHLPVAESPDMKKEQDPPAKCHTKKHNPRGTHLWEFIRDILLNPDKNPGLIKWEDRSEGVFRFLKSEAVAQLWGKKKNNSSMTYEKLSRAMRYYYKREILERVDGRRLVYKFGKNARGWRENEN
The procedure, abridged: as §1

In another assay the target is SPI1 (Homo sapiens, UniProt P17947 1-270). Summed up:
as §1

The target in the next assay is SPIB (Homo sapiens, UniProt Q01892 1-262). The procedure, abridged:
as §1

In another assay the target is T6, ELK3 (Homo sapiens, UniProt P41970 1-407).
T6 sequence: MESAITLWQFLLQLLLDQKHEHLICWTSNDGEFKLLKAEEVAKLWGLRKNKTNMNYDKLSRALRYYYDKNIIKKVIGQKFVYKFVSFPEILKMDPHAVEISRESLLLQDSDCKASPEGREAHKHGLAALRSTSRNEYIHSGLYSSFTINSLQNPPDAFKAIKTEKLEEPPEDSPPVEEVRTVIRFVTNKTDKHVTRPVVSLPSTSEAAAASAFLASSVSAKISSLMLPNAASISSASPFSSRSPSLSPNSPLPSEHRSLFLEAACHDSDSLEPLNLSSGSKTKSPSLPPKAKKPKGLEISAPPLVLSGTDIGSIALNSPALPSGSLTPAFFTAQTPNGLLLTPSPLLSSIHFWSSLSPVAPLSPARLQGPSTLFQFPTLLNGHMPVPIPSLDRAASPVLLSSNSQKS
The procedure, abridged: as §1

ELF1, sequence (P32519 whole entry): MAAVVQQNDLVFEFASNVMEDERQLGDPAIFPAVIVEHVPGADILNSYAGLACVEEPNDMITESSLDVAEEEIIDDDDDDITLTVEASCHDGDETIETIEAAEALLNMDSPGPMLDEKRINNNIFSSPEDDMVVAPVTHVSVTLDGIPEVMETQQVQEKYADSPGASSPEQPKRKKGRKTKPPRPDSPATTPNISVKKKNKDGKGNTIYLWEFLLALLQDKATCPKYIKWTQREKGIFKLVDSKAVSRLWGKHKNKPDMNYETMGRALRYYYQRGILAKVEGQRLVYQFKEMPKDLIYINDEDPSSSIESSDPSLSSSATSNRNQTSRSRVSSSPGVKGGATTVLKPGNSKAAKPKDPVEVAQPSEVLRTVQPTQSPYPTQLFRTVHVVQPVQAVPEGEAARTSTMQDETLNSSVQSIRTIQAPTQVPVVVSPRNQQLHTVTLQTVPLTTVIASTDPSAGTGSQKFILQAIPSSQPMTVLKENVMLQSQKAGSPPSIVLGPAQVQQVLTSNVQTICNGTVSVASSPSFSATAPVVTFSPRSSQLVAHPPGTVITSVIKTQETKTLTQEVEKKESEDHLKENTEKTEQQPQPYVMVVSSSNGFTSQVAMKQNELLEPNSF
SPIB, sequence (Q01892 whole entry): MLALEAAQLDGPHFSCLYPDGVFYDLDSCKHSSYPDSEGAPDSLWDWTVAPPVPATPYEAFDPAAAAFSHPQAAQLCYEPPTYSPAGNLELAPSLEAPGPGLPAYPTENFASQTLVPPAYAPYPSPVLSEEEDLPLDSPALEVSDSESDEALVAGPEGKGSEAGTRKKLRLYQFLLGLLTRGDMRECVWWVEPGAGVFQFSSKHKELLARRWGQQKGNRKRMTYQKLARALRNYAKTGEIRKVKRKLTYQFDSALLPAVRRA

As to TATCGT, the binding signal with FLI1 is 1.18 fold enrichment (6-mer frequency, TF over GST control); with ELK1 it was 1.28 fold enrichment (6-mer frequency, TF over GST control); with GABPA, 1.04 fold enrichment (6-mer frequency, TF over GST control); with ERG, 1.14 fold enrichment (6-mer frequency, TF over GST control); in the assay with ELF1 it was 1.14 fold enrichment (6-mer frequency, TF over GST control); with EHF, 1.1 fold enrichment (6-mer frequency, TF over GST control). Moreover, the binding signal was 1.07 fold enrichment (6-mer frequency, TF over GST control) in the assay with SPI1; 1.2 fold enrichment (6-mer frequency, TF over GST control) with SPIB; 1.18 fold enrichment (6-mer frequency, TF over GST control) with ELK3.

Regarding GCTCAC, the binding signal in the assay with FLI1 is 1.37 fold enrichment (6-mer frequency, TF over GST control); with ELK1, 1.51 fold enrichment (6-mer frequency, TF over GST control); with GABPA it was 1.65 fold enrichment (6-mer frequency, TF over GST control); in the assay with ERG, 1.51 fold enrichment (6-mer frequency, TF over GST control); with ELF1, 1.49 fold enrichment (6-mer frequency, TF over GST control); with EHF it was 1.51 fold enrichment (6-mer frequency, TF over GST control). The binding signal with SPI1 is 1.41 fold enrichment (6-mer frequency, TF over GST control); with SPIB, 1.44 fold enrichment (6-mer frequency, TF over GST control); with ELK3, 1.32 fold enrichment (6-mer frequency, TF over GST control).

As to CCTCCA, the binding signal in the assay with FLI1 was 1.37 fold enrichment (6-mer frequency, TF over GST control); with ELK1 it was 1.5 fold enrichment (6-mer frequency, TF over GST control); with GABPA, 1.23 fold enrichment (6-mer frequency, TF over GST control); in the assay with ERG, 1.38 fold enrichment (6-mer frequency, TF over GST control); with ELF1 it was 1.37 fold enrichment (6-mer frequency, TF over GST control); with EHF, 1.33 fold enrichment (6-mer frequency, TF over GST control). Further, the binding signal is 1.28 fold enrichment (6-mer frequency, TF over GST control) in the assay with SPI1; 1.3 fold enrichment (6-mer frequency, TF over GST control) in the assay with SPIB; 1.37 fold enrichment (6-mer frequency, TF over GST control) with ELK3.

TCCAAT: the binding signal with FLI1 is 1.21 fold enrichment (6-mer frequency, TF over GST control); with ELK1, 1.13 fold enrichment (6-mer frequency, TF over GST control); with GABPA it was 1.18 fold enrichment (6-mer frequency, TF over GST control); with ERG it was 1.13 fold enrichment (6-mer frequency, TF over GST control); in the assay with ELF1, 1.24 fold enrichment (6-mer frequency, TF over GST control); in the assay with EHF, 1.11 fold enrichment (6-mer frequency, TF over GST control). In addition, the binding signal with SPI1 was 1.14 fold enrichment (6-mer frequency, TF over GST control); with SPIB it was 1.25 fold enrichment (6-mer frequency, TF over GST control); with ELK3, 1.16 fold enrichment (6-mer frequency, TF over GST control).

As for TCCTTG, the binding signal with FLI1 is 1.25 fold enrichment (6-mer frequency, TF over GST control); with ELK1, 1.31 fold enrichment (6-mer frequency, TF over GST control); with GABPA, 1.25 fold enrichment (6-mer frequency, TF over GST control); with ERG, 1.35 fold enrichment (6-mer frequency, TF over GST control); with ELF1, 1.25 fold enrichment (6-mer frequency, TF over GST control); with EHF it was 1.32 fold enrichment (6-mer frequency, TF over GST control). Moreover, the binding signal with SPI1 was 1.31 fold enrichment (6-mer frequency, TF over GST control); with SPIB, 1.41 fold enrichment (6-mer frequency, TF over GST control); with ELK3, 1.29 fold enrichment (6-mer frequency, TF over GST control).

Take TATACG: the binding signal is 1.32 fold enrichment (6-mer frequency, TF over GST control) with FLI1; 1.31 fold enrichment (6-mer frequency, TF over GST control) with ELK1; 1.3 fold enrichment (6-mer frequency, TF over GST control) in the assay with GABPA; 1.24 fold enrichment (6-mer frequency, TF over GST control) with ERG; 1.31 fold enrichment (6-mer frequency, TF over GST control) with ELF1; 1.2 fold enrichment (6-mer frequency, TF over GST control) with EHF. For the same sequence, the binding signal is 1.2 fold enrichment (6-mer frequency, TF over GST control) in the assay with SPI1; 1.35 fold enrichment (6-mer frequency, TF over GST control) with SPIB; 1.22 fold enrichment (6-mer frequency, TF over GST control) with ELK3.

Consider CCTATG, for which the binding signal in the assay with FLI1 was 1.14 fold enrichment (6-mer frequency, TF over GST control); in the assay with ELK1 it was 1.31 fold enrichment (6-mer frequency, TF over GST control); with GABPA it was 1.31 fold enrichment (6-mer frequency, TF over GST control); with ERG, 1.14 fold enrichment (6-mer frequency, TF over GST control); in the assay with ELF1, 1.27 fold enrichment (6-mer frequency, TF over GST control); with EHF, 1.14 fold enrichment (6-mer frequency, TF over GST control). In addition, the binding signal with SPI1 was 1.21 fold enrichment (6-mer frequency, TF over GST control); with SPIB, 1.19 fold enrichment (6-mer frequency, TF over GST control); in the assay with ELK3, 1.18 fold enrichment (6-mer frequency, TF over GST control).

TATGTA: the binding signal with FLI1 was 1.32 fold enrichment (6-mer frequency, TF over GST control); with ELK1, 1.25 fold enrichment (6-mer frequency, TF over GST control); in the assay with GABPA, 1.29 fold enrichment (6-mer frequency, TF over GST control); with ERG, 1.2 fold enrichment (6-mer frequency, TF over GST control); in the assay with ELF1, 1.29 fold enrichment (6-mer frequency, TF over GST control); with EHF it was 1.23 fold enrichment (6-mer frequency, TF over GST control). Moreover, the binding signal in the assay with SPI1 was 1.3 fold enrichment (6-mer frequency, TF over GST control); with SPIB, 1.31 fold enrichment (6-mer frequency, TF over GST control); with ELK3, 1.17 fold enrichment (6-mer frequency, TF over GST control).

The values above are taken from article PMC7862700, “An all-to-all approach to the identification of sequence-specific readers for epigenetic DNA modifications on cytosine”.
